The list is a sample of the results.
aSyn 5UTR act – Activators via SNCA 5'UTR binding, MLPCN. activity score, % (tested at 7.5 µM), hits read low. hit rate 7.1% among 300,000. alpha-synuclein 5'UTR reporter, activators screen; in the data active = activity score below about -60%
Numbers stand for hits; . = inactive.

SMILES	aSyn 5UTR act
Nn1c(-c2ccccn2)nnc1-c1ccccn1	-96
COc1ccc2c(=O)c3c(=O)n(-c4ccccc4)c(-c4ccc(C)cc4)nc3oc2c1	-79.4
Cc1ccc(N2CSC3=C(C#N)C(c4cccs4)CC(=O)N3C2)cc1 (stereo not given)	-131
OCCN(CC#CCn1c2ccccc2c2ccccc21)CCO	.
CC1CCCCN1C(=O)CSc1nnc(-c2ccc(Cl)s2)o1 (stereo not given)	-69
O=c1cccccc1NN=C1CCCCC1	-68.8
Cc1nc(NC(=O)c2cncc(Br)c2)ccc1Br	-108.8
O=C(Nc1nccs1)c1ccc(-c2ccc(Cl)cc2Cl)o1	-149.2
C=CCn1c(O)c(N=NC(=S)Nc2ccc(OC)c(Cl)c2)c2ccccc21	.
CN(C)CCCN(C(=O)c1cccs1)c1nc2cc3c(cc2s1)OCO3	-158
CCOc1cccc(OCCCOc2ccccc2)c1	-76
COC(=O)[C@H](Cc1ccccc1)NC(=O)c1cc(COc2c(F)cccc2F)on1	-85
CCS(=O)(=O)n1nc(-c2ccc(Cl)cc2)nc1SCc1ccccc1	-110
Clc1ccc(N=C2SCC3CCCCN23)cc1 (stereo not given)	-145
Cc1cc(SCC(=O)c2ccccc2)n2ncc(-c3ccccc3)c2n1	-138
Cc1csc(NC(=O)Nc2cccc(Cl)c2)n1	-203
O=C(NNC1=NCCCCC1)Nc1ccc(Cl)cc1	-67.6
O=c1[nH]c(COc2ccc(Br)cc2Cl)nc2ccccc12	-167
Cn1c(CNc2ccc(Cl)cc2)nc2ccccc21	-176
Cc1ccc(C(=O)NCCC(=O)N2CCOCC2)cc1	-101
CC(C)CNC(=S)NC(=O)c1ccc(F)cc1	-150.1
COc1ccccc1C(=O)Nc1nnc(SCC(=O)NCC2CCCO2)s1 (stereo not given)	-102
O=C(Nc1ccccn1)c1ccc(NC(=O)c2ccco2)cc1	-141.2
CCN=C1S/C(=C\c2cn(CC(=O)NCc3ccco3)c3ccccc23)C(=O)N1CC	.
O=C(Nc1ccccc1C(=O)N/N=C/c1ccncc1)c1ccccc1	-140
SMILES	aSyn 5UTR act
O=[N+]([O-])c1cc(O)c2ncccc2c1	.
Cc1ccc(C(=O)CSc2nnc(C)s2)cc1	-85
Cc1ccc(NC2=C/C(=N\S(=O)(=O)c3cccs3)c3ccccc3C2=O)c(C)c1	.
CCOC(=O)c1cn[nH]c1NC(=S)Nc1ccc(Cl)cc1	-66
Cc1cc(N/C=C/C(=O)c2cccs2)ccc1F	-250
CCOC(=O)c1ccc(OS(=O)(=O)c2ccccc2)c(OC)c1	-195.4
O=C(NNC(=S)NC1CCCCC1)c1ccc2c(c1)OCO2	-78
CCOC(=O)N1CCN(C(=O)CSCC(=O)Nc2nc(-c3ccc(OC)cc3)cs2)CC1	-97
Cc1cc(C(=O)CN2CC(C)OC(C)C2)c(C)n1-c1ccccc1 (stereo not given)	-105
O=C(NC(=S)NC1CCCCCC1)c1cncc(Br)c1	-168
Cn1c(NC(=O)/C=C/c2ccco2)cc(=O)n(C)c1=O	-61.7
Cc1ccc(-c2csc3nc4c5ccccc5c(NCCCN(C)C)nn4c(=O)c23)cc1	.
Cc1ccccc1OCc1nc2ccccc2n1C	-170
Cc1c(C(=O)NC2CCOC2)oc2c(F)cccc12 (stereo not given)	-148
COc1ccc2c(c1)Cc1sc(NC(=O)c3ccccc3)nc1-2	-223.4
COCC(=O)Nc1ccccc1C(=O)Nc1ccc(OC)cc1	-90.1
CCCNC(=O)c1cccc(COc2ccccc2OC)c1	-107
O=C(NCC1CCCO1)c1cc2c(s1)CCC2 (stereo not given)	-122
NC(=O)c1c(NC(=S)Nc2ccccc2)sc2c1CCCC2	-67
COc1cccc(-c2cc(C(=O)NCCCn3ccnc3)c3ccccc3n2)c1	-70
COc1ccc(OC)c(NC(=O)c2cc(-c3c(C)cc(C)cc3O)n[nH]2)c1	-112.3
Clc1ccccc1OCCn1nnc2ccccc21	-169
N/C(=N\OC(=O)/C=C/c1ccccc1)c1cccnc1	-159.2
Nc1ccc(Oc2cc(N)cc(Oc3ccccc3)c2)cc1	-172.5
COc1ccc(NC(=O)c2coc3ccccc23)cc1OC	-122.0
SMILES	aSyn 5UTR act
CN1N=C(C(=O)N2CCc3c([nH]c4ccccc34)C2c2ccccc2Cl)CCC1=O (stereo not given)	-69
Cc1ccc(C(=O)Nc2ccsc2C(=O)O)cc1	-141
N/C(=N\OC(=O)Cc1ccccc1)c1ccc(Br)cc1	-80
O=C(C1CC(c2ccccc2O)=NO1)N1CCCCC1 (stereo not given)	-112
O=C(COc1ccc(Cl)cc1Cl)NC(=O)N1CCCCC1	-121
CCCc1nnc(NC(=S)Nc2ccccc2)s1	-127
Cc1cccc2c3nc4ccccc4nc3n(C)c12	-78
Cc1cc(NC(=O)COc2ccccc2C)no1	-116
CCOC(=O)c1[nH]c2ccc(OC)cc2c1NC(=O)c1ccccc1C(=O)O	-65.4
O=C(/C=C/c1cccs1)NC(=S)NNC(=O)c1ccccc1O	.
COC(=O)c1ccc2c(c1)C(=O)/C(=C/c1ccc(C)cc1)O2	-143
Cc1ccc(-c2cc(C(=O)NCc3ccccn3)c3ccccc3n2)cc1C	-124
